Lassa entry = Lassa virus entry inhibition; 18,000 tested, 4.1% active; AID 720533; Potency, µM (titrated, usually from 49.2 µM), for inactives: top-dose activity change, negative = inhibition, hits mostly inhibitors; Lassa virus pseudotyped entry inhibition, cell-based qHTS
Marburg entry = blocks Marburg virus binding or cell entry | Marburg virus pseudotype entry/binding inhibition, cell-based | 18,000 tested, 6.5% active | Potency, µM (titrated, usually from 49.2 µM), inactives show at the top dose activity change, negative = inhibition, most hits filed as inhibitors
An asterisk follows results filed as active; ! = a repeat was not active; [ ] = another dose, or the depositor's remark. Compounds with a hit are over-represented: about 8% of the library has one in this group of screens. The call rests on the fitted dose curve; tested in HEK293 cells. On the % scale 0 is the no-effect control and ±100 the full control effect; potency means the concentration at half of the fitted maximal effect.

What do the screens show for `COc1cc(=O)n2c(c1C(=O)NC(C)c1ccco1)CCN(C(=O)c1cc(C)cc(C)c1)CC2` (stereo unspecified)?
Lassa entry: 25%; Marburg entry: 41%

What do the screens show for `COc1ccc([C@H]2C[C@H](n3cc(C4CC4)nn3)[C@@H](O)CN2C(=O)c2cccs2)cc1`?
Lassa entry: -7%; Marburg entry: 1%

How did COc1cccc([C@@H]2Oc3ccc(Br)cc3C(=O)[C@H]2OC(=O)Nc2ccc(OC(F)F)cc2)c1 do in these assays?
Lassa entry: 53%; Marburg entry: 28%

How did O=C(NCc1nnc2n1CCN(C(=O)/C=C/c1ccccc1)CC2)c1cccc(F)c1 do in these assays?
Lassa entry: -9%; Marburg entry: -2%

Results for N#CC(C#N)=NNc1ccc(OC(F)(F)F)cc1 ?
Lassa entry: 1.3µM*; Marburg entry: 3.2µM*

Results for CSCC[C@H](NC(=O)[C@H](Cc1ccccc1)NC[C@@H](NC[C@@H](N)CS)C(C)C)C(=O)O ?
Lassa entry: 1%; Marburg entry: -1%

How did O=C1NC(=S)NC(=O)C1C(=O)Nc1ccccc1 do in these assays?
Lassa entry: -5%; Marburg entry: 10%

Results for COc1ccc(C(C)=O)c(O)c1 ?
Lassa entry: 14%; Marburg entry: 19%

What do the screens show for `CC(=O)Oc1ccc2c(c1OC(C)=O)OCC1(O)Cc3c(cc(OC(C)=O)c(OC(C)=O)c3OC(C)=O)C21` (stereo unspecified)?
Lassa entry: -19%; Marburg entry: 7.9µM*

Results for CCCCCCCCCCCCCCCC[N+](C)(C)CC ?
Lassa entry: 16µM*; Marburg entry: 10µM*

Results for CCN(CC)CCOc1ccc2c(c1)C(=O)c1cc(OCCN(CC)CC)ccc1-2 ?
Lassa entry: inconclusive; Marburg entry: 6.3µM*

How did CC(C)(C)C1(O)CCN2CC3c4ccccc4CCc4cccc(c43)C2C1 (stereo unspecified) do in these assays?
Lassa entry: inconclusive; Marburg entry: 28µM*

How did COc1cccc(-n2ncc3c(NN=Cc4ccc(C(=O)NCCN(C)C)cc4)ncnc32)c1 do in these assays?
Lassa entry: 11%; Marburg entry: 10µM*

How did c1ccc2c(N3CCNCC3)cccc2c1 do in these assays?
Lassa entry: 0%; Marburg entry: inconclusive

How did CCCCc1ccc2nc(NC(=O)OC)[nH]c2c1 do in these assays?
Lassa entry: -3%[17.8 µM]; Marburg entry: -16%[17.8 µM]

Results for CC(C)(C)C(=O)OCC(=O)[C@H]1CC[C@H]2[C@@H]3CCC4=CC(=O)CC[C@]4(C)[C@H]3CC[C@]12C ?
Lassa entry: -4%; Marburg entry: 10%

Results for CO/C1=C\C(C)=C\[C@@H](C)[C@@H](O)[C@@H](C)C/C(C)=C/C=C\[C@H](OC)C([C@@H](C)[C@@H](O)[C@H](C)[C@@]2(O)C[C@@H](O)[C@H](C)C(C(C)C)O2)OC1=O (stereo partly specified) ?
Lassa entry: 0.023µM*; Marburg entry: 0.015µM*

What do the screens show for `COc1cc(CNCc2cc3cc(C)ccc3nc2-c2ccc(F)cc2)cc(OC)c1OC`?
Lassa entry: -3%; Marburg entry: -8%

Results for O=C(O)COc1nn(Cc2ccccc2)c2ccccc12 ?
Lassa entry: -4%; Marburg entry: 15%

How did CCCCC[C@H](O)C/C=C1/C(=O)C=C[C@@H]1C/C=C\CCCC(=O)O do in these assays?
Lassa entry: inconclusive; Marburg entry: 12%

How did COc1cc(Br)c(C[N+]2(CCOCCC3CCC4CC3C4(C)C)CCOCC2)cc1OC (stereo unspecified) do in these assays?
Lassa entry: 4.5µM*; Marburg entry: inconclusive

What do the screens show for `COc1cc([C@@H]2c3cc4c(cc3[C@@H](O[C@@H]3O[C@H]5CO[C@@H](C)O[C@@H]5[C@@H](O)[C@H]3O)[C@@H]3COC(=O)[C@@H]23)OCO4)cc(OC)c1O`?
Lassa entry: 2.8µM*; Marburg entry: inconclusive

Results for CC(=O)OCOC(=O)CNc1ccccc1OCCOc1ccccc1NCC(=O)OCOC(C)=O ?
Lassa entry: -29%; Marburg entry: inconclusive

What do the screens show for `CC(NC(C)(C)C)C(=O)c1cccc(Cl)c1` (stereo unspecified)?
Lassa entry: 28%; Marburg entry: 3.5µM*!

Results for Cc1c(C(=O)NCC2CCCN(C)C2)cnn1-c1ncc2c(n1)-c1ccccc1CCC2 (stereo unspecified) ?
Lassa entry: -19%; Marburg entry: -8%

Results for CC(C)(C)c1ccc([C@@H](O)CCCN2CCC(C(O)(c3ccccc3)c3ccccc3)CC2)cc1 ?
Lassa entry: 6.3µM*; Marburg entry: inconclusive

Results for C=C1c2cccc(C(F)(F)F)c2O[C@H](C(=O)OCC)[C@@H]1CCC(C)C ?
Lassa entry: 4%; Marburg entry: -12%

Results for CCS(=O)(=O)NCc1c(C)ncc2c1CCN(C(=O)c1csc(-c3cccs3)n1)C2 ?
Lassa entry: -23%; Marburg entry: 4%

How did CC1(C)N=C(N)N=C(N)N1c1ccc(Cl)cc1 do in these assays?
Lassa entry: 11µM*; Marburg entry: 7.1µM*

What do the screens show for `O=c1cc(-c2ccc(O)cc2)oc2ccc(O)cc12`?
Lassa entry: 11µM*; Marburg entry: 56%

Results for CN1Cc2ccccc2[C@@H]2c3cccc4[nH]cc(c34)C[C@H]21 ?
Lassa entry: 10µM*; Marburg entry: 8.9µM*

What do the screens show for `CC1(C)CCC[C@@](C)([C@H]2CC[C@]3(C)[C@@H]2[C@H](O)C[C@@H]2[C@@]4(C)CC[C@H](O)C(C)(C)[C@@H]4CC[C@]23C)O1`?
Lassa entry: 11%; Marburg entry: 25%

How did CC(=O)N[C@@H](C=O)[C@@H](O)[C@H](O)[C@H](O)CO do in these assays?
Lassa entry: -4%; Marburg entry: 4%

How did Nc1ccc(/C=C/c2ccc(N)cc2S(=O)(=O)O)c(S(=O)(=O)O)c1 do in these assays?
Lassa entry: -5%; Marburg entry: 25µM*

Results for COC(=O)c1c(C(=O)OC)c2c3ccccc3cc(C3CC3)n2c1C(=O)OC ?
Lassa entry: 2%[8.59 µM]; Marburg entry: 12%[8.59 µM]

Results for CCCCCCCCN=C(N)c1ccc(C(=O)OCC2CCCCC2)cc1 ?
Lassa entry: 13µM*; Marburg entry: 2.8µM*

What do the screens show for `COC(=O)CC=C[C@@H](C)[C@H](OC)c1cc(F)ccc1Br`?
Lassa entry: -10%[8.59 µM]; Marburg entry: 59%[8.59 µM]

How did N[C@@]1(C(=O)O)CO[C@H]2[C@H](C(=O)O)[C@H]21 do in these assays?
Lassa entry: 2%; Marburg entry: 3%

Bioassay records from PubChem BioAssay.
